Source: PubChem BioAssay AID1220 (Sanford-Burnham Center for Chemical Genomics, 2008)
Among all 190,000 compounds or so, about 1,300 (0.68%) were called active. The sample holds actives, similar compounds and a random draw of the others, so the mix is not that of the screen. Unmarked numbers belong to inactive results. Rule as the data show it: active = inhibition above about 50%; inactive = the rest.

The compounds below were run against Mannose-6-phosphate isomerase (Homo sapiens) (UniProt P34949) (assay: MPI inhibition at elevated mannose 6-phosphate – biochemical, fluorescence intensity, high mannose 6-phosphate, primary screen (AID 1220)). Conditions: recombinant PMI enzyme, coupled fluorescence intensity; at 20 µM; stronger effect = higher value.
Mannose-6-phosphate isomerase (Homo sapiens), sequence (P34949 whole entry, looked up): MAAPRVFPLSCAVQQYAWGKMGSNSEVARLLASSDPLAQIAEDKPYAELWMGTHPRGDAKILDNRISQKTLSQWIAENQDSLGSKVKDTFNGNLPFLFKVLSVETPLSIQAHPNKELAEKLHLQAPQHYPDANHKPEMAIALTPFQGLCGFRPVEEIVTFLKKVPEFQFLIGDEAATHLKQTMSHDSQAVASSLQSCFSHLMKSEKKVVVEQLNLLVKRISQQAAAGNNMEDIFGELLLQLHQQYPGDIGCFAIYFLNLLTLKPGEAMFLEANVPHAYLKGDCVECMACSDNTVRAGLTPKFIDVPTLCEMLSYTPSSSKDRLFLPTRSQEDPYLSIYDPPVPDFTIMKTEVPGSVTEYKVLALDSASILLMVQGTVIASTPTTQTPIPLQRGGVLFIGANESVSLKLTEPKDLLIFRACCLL
`CCOC(=O)C1=C(C)NC(C)=C(C(=O)OCC)C1C(=O)OCC(N)=O` gave an inhibition of -7.6%. Work on `Cc1ccc2cc(C=O)c(N(C)C)nc2c1` yielded an inhibition of 8.2%. For `O=C(O)C1=C[C@H](c2ccccc2)C[C@H](OCc2ccc(CO)cc2)O1`, the inhibition was 2.2%. `CCN(CC)c1cc(C)c2cc(NC(=O)c3cccs3)ccc2n1` gave an inhibition of 10.3%. `Cc1sc2ncnc(SCC(=O)N3CCN(C(=O)c4ccco4)CC3)c2c1C` gave an inhibition of 6.2%. Compound `CCOC(=O)/C(=N\O)C1=NC(C)(C)Cc2ccccc21` has an inhibition of -11.3%. `COc1cc2nc(CN3CCC(Cc4ccccc4)CC3)[nH]c(=O)c2cc1OC` was tested, and the inhibition was -12.9%. For `O=C1C=C(Nc2ccc(O)cc2)CC(c2ccco2)C1` (configuration not stated), the inhibition was 60.2% (active). `COc1ccc(S(=O)(=O)NNC(=O)C2CC(c3cccnc3)=NO2)cc1` (configuration not stated) showed an inhibition of -11%. In the case of `Cn1cc(C(CC(=O)O)C(=O)O)c2ccccc21` (configuration not stated), the inhibition is reported as 4.1%. With `Cc1c(Cl)cccc1NC(=O)CSc1nnc(CCNC(=O)OC(C)(C)C)o1` the inhibition was 3.7%. `CCN1CCN(C(=S)Nc2ccc3nc4n(c(=O)c3c2)CCCCC4)CC1` showed an inhibition of -3.2%. `O=C(Nc1cccc(S(=O)(=O)Nc2ccccc2Cl)c1)c1ccc(Cl)nc1` gave an inhibition of 7.3%. `Cc1ccc(C)c(NC(=S)/C(=C(\[O-])c2ccc(Cl)s2)[n+]2ccccc2)c1` gave an inhibition of 26.5%. `O=C(Nc1ccccc1)C1=C[C@H](c2ccccc2)C[C@H](OCc2ccc(CO)cc2)O1` showed an inhibition of 8.7%. `CC(C)c1ccc(C2=C(O)c3ccccc3C(=O)C2=O)cc1` was tested, and the inhibition was 22.2%. Work on `CN=c1scc(-c2cccs2)n1/N=C/c1ccc(O)c(O)c1O` yielded an inhibition of 34.6%. With `CCOc1cc(NC(=S)NCCOC)c(OCC)cc1NC(=O)c1ccco1` the inhibition was 22.6%. `CC(CCn1cccn1)NC(=O)c1cc(COc2ccc(F)cc2F)on1` (configuration not stated) was tested, and the inhibition was 7.7%. Work on `C#CCOCCOCCOCCNc1nc(N2CCN(C(=O)[C@H]([C@@H](C)CC)n3cc(CCCCN)nn3)CC2)nc(N2CCN(C(=O)[C@H](C)n3cc(CCC(=O)O)nn3)CC2)n1` yielded an inhibition of -27.7%. Compound `Cc1ccc(-c2nc(SCC(=O)Nc3cc(S(=O)(=O)N4CCCCC4)ccc3Cl)n[nH]2)cc1` has an inhibition of 10.9%. `CCOC(=O)c1ccc(NC2=CC(=O)C(=O)c3ccccc32)cc1` was tested, and the inhibition was 57.3% (active). With `CC(=O)OCCNc1cc(N2CCN(C)CC2)c2noc3c2c1C(=O)c1ccccc1-3` the inhibition was 50.5% (active). `Cc1cc(N)ccc1-n1c(C)ccc1C` was tested, and the inhibition was 69.4% (active). Compound `Cc1ccc(S(=O)(=O)Nc2ccc(O)c3ncccc23)cc1` has an inhibition of 27.9%. `Cc1c(NC(=O)CN2CCN(c3ccccc3)CC2)c(=O)n(-c2ccccc2)n1C` gave an inhibition of -8.2%. `CCSC1=NCCN1S(=O)(=O)c1ccccc1` showed an inhibition of 7.2%. `COc1ccc(CNCC(O)(c2ccccc2)c2ccccc2)cc1OC` was tested, and the inhibition was -0.4%. With `CCCCCN1C=CC(=C2C(=O)c3ccccc3C2=O)C=C1` the inhibition was -2.8%. For `CC(=O)NC(c1ccc(C)cc1)c1cc([N+](=O)[O-])c2cccnc2c1O` (configuration not stated), the inhibition was 64.9% (active). In the case of `Cc1ccc(C(=O)ONc2ccc(N=NC(=O)c3ccccc3O)cc2)cc1`, the inhibition is reported as -5.4%. In the case of `O=S(=O)(Nc1cc(Sc2cccc3cccnc23)c(O)c2ccccc12)c1ccccc1`, the inhibition is reported as 63.7% (active). In the case of `O=C(CCCCCn1c(=S)[nH]c2ccccc2c1=O)NCc1ccc2c(c1)OCO2`, the inhibition is reported as -9.7%. In the case of `O=C(c1cccc(F)c1)N1CCN(c2ccc([N+](=O)[O-])c3cccnc23)CC1`, the inhibition is reported as 62.3% (active). In the case of `O=C(CCCN1C(=O)/C(=C\c2ccco2)SC1=S)Nc1ccc2ccccc2c1`, the inhibition is reported as -8.1%. For `CS(=O)(=O)N1CCC(Oc2ccccc2C(=O)NC(C2CC2)C2CC2)CC1`, the inhibition was 2.8%. `CCOC(=O)C(NC(=O)Nc1ccccc1)(OCC)C(F)(F)F` (configuration not stated) showed an inhibition of 5.2%. In the case of `CSc1ccc(C#N)cc1NC(=O)c1ccccc1C`, the inhibition is reported as -2.5%. For `COCCOCCn1c(CCCO)nc2ccccc21`, the inhibition was -2.6%. Work on `CCOc1cc(NC(=S)NCC2CCCO2)c(OCC)cc1NC(=O)c1ccccc1` (configuration not stated) yielded an inhibition of 17.7%. In the case of `CSc1nc2ccccc2n1CC(=O)N1CCCCC1`, the inhibition is reported as 8.7%. In the case of `CCN(CCO)C1CC(=O)N(c2ccccc2C)C1=O` (configuration not stated), the inhibition is reported as -11.3%. Compound `O=C(Cn1cncn1)NCc1ccc(Cl)cc1` has an inhibition of -13.3%. `O=C(NCc1ccccc1)C1=C[C@@H](c2ccc(Br)cc2)C[C@@H](OCc2ccc(CO)cc2)O1` was tested, and the inhibition was 55.2% (active). Work on `O=C1/C(=C\c2ccco2)CCC/C1=C\c1ccco1` yielded an inhibition of -57.2%. For `Cc1cnc(CN2CCc3c([nH]c4ccccc34)C2CC(C)C)[nH]1` (configuration not stated), the inhibition was 11.2%. For `COc1ccc(/C=C/C2=NC(=C\N(C)C)/C(=O)O2)cc1`, the inhibition was 5.3%.
